Measurements from PubChem BioAssay AID1159580 (chemical genetic matrix, 2015).
Several values for one entry are separate records, joined by “and”; a condition that tells them apart may be missing. Equal values may be shown once. The campaign covered roughly 5,500 compounds. About 2,000 (36%) were called active. Another 18% or so got no clear call; they are omitted. Rule as the data show it: active = normalized growth mostly below about 0.91 (no sharp cut-off); inconclusive = no clear call, values can overlap the other calls; inactive = mostly above about 0.92. The list shows a part of the results.

Assay: chemical genetic growth profiling, strain panel (AID 1159580);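 also: tested at 20 µM; growth read once vehicle control cultures reached saturation at 30 °C; 1 = growth at the plate median or of vehicle wells; lower values mean less growth of the strain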
Conditions: S. cerevisiae deletion strains, growth OD

Measured: normalized growth

COc1ccc([C@H]2COc3c(ccc(O)c3OC)C2)c(OC)c1O
active: locus YDR137W, strain rgp1, active compounds read low 0.828
inactive: locus YAL021C, strain ccr4, active compounds read low 0.984 | locus YAL026C, strain drs2, active compounds read low 0.975 | locus YAL030W, strain snc1, active compounds read low 0.992 | locus YBL061C, strain skt5, active compounds read low 0.989 | locus YBR009C, strain hhf1, active compounds read low 0.976 | locus YBR021W, strain FUR4, active compounds read low 1.11 | locus YBR023C, strain chs3, active compounds read low 0.985 | locus YBR171W, strain sec66, active compounds read low 0.969 | locus YBR229C, strain ROT2, active compounds read low 0.947 | locus YBR231C, strain swc5, active compounds read low 0.988 | locus YBR279W, strain paf1, active compounds read low 0.984 | locus YCL011C, strain gbp2, active compounds read low 0.972 | locus YCL016C, strain dcc1, active compounds read low 0.989 | locus YCL029C, strain bik1, active compounds read low 0.993 | locus YCL061C, strain MRC1, active compounds read low 0.968 | locus YCL069W, strain vba3, active compounds read low 0.988 | locus YCR088W, strain abp1, active compounds read low 0.984 | locus YDL005C, strain med2, active compounds read low 0.975 | locus YDL035C, strain GPR1, active compounds read low 0.998 | locus YDL040C, strain nat1, active compounds read low 0.991 | locus YDL074C, strain BRE1, active compounds read low 1.02 | locus YDL101C, strain DUN1, active compounds read low 0.978 | locus YDL185W, strain tfp1, active compounds read low 0.946 | locus YDL192W, strain arf1, active compounds read low 0.971 | locus YDR001C, strain nth1, active compounds read low 0.986 | locus YDR069C, strain doa4, active compounds read low 0.979 | locus YDR101C, strain arx1, active compounds read low 0.969 | locus YDR159W, strain sac3, active compounds read low 0.974 | locus YDR162C, strain NBP2, active compounds read low 0.943 | locus YDR195W, strain ref2 1 | locus YDR297W, strain sur2, active compounds read low 0.98 | locus YDR318W, strain mcm21, active compounds read low 0.986 | locus YDR334W, strain swr1, active compounds read low 0.962 | locus YDR335W, strain msn5, active compounds read low 0.98 | locus YDR388W, active compounds read low 0.995 | locus YDR392W, strain spt3, active compounds read low 0.926 | locus YDR502C, strain sam2, active compounds read low 0.977 | locus YEL003W, strain gim4, active compounds read low 0.976 | locus YEL037C, strain rad23, active compounds read low 0.992 | locus YEL061C, strain CIN8 (second series), active compounds read low 0.973 | locus YEL061C, strain CIN8, active compounds read low 0.985 | locus YER015W, strain faa2, active compounds read low 0.989 | locus YER016W, strain bim1, active compounds read low 0.983 | locus YER110C, active compounds read low 0.962 | locus YER111C, strain swi4, active compounds read low 0.983 | locus YER155C, strain BEM2 (second series), active compounds read low 0.988 | locus YER155C, strain BEM2, active compounds read low 1.01 | locus YER167W, strain BCK2, active compounds read low 1 | locus YFR010W, strain ubp6, active compounds read low 0.957 | locus YGL078C, strain dbp3, active compounds read low 0.978 | locus YGL086W, strain mad1, active compounds read low 0.994 | locus YGL167C, strain pmr1, active compounds read low 0.981 | locus YGL173C, strain kem1, active compounds read low 0.977 | locus YGL227W, strain vid30, active compounds read low 0.988 | locus YGL240W, strain doc1, active compounds read low 0.978 | locus YGL248W, strain PDE1, active compounds read low 0.985 | locus YGL253W, strain hxk2, active compounds read low 0.997 | locus YGR078C, strain PAC10, active compounds read low 0.989 | locus YGR135W, strain pre9, active compounds read low 0.986 | locus YGR229C, strain SMI1, active compounds read low 0.987 | locus YGR252W, strain gcn5, active compounds read low 1.03 | locus YHR013C, strain ard1, active compounds read low 0.978 | locus YHR027C, strain rpn1, active compounds read low 0.978 | locus YHR030C, strain SLT2, active compounds read low 1 | locus YHR079C, strain IRE1 (second series), active compounds read low 0.997 | locus YHR079C, strain IRE1, active compounds read low 1.02 | locus YHR094C, strain hxt1, active compounds read low 0.98 | locus YHR129C, strain ARP1, active compounds read low 1.01 | locus YHR142W, strain chs7, active compounds read low 0.968 | locus YHR200W, strain rpn10, active compounds read low 0.967 | locus YIL066C, strain RNR3, active compounds read low 0.975 | locus YIL073C, strain SPO22, active compounds read low 0.924 | locus YIL125W, strain kgd1, active compounds read low 0.987 | locus YIR030C, strain dcg1, active compounds read low 1 | locus YJL092W, strain hpr5, active compounds read low 0.977 | locus YJL095W, strain BCK1 (second series), active compounds read low 0.995 | locus YJL095W, strain BCK1, active compounds read low 0.98 and 1.03 | locus YJL115W, strain asf1, active compounds read low 0.967 | locus YJL129C, strain trk1, active compounds read low 0.977 | locus YJL134W, strain LCB3, active compounds read low 0.994 | locus YJL154C, strain vps35, active compounds read low 0.983 | locus YJL164C, strain tpk1, active compounds read low 0.967 | locus YJL166W, strain qcr8, active compounds read low 0.993 | locus YJL168C, strain set2, active compounds read low 0.989 | locus YJL187C, strain SWE1 (second series), active compounds read low 0.981 | locus YJL187C, strain SWE1, active compounds read low 0.991 | locus YJR043C, strain POL32, active compounds read low 0.987 | locus YJR066W, strain TOR1, active compounds read low 1.01 | locus YJR075W, strain HOC1, active compounds read low 0.969 | locus YKL009W, strain mrt4, active compounds read low 0.977 | locus YKL068W, active compounds read low 0.973 | locus YKL085W, strain MDH1 (second series), active compounds read low 0.974 | locus YKL085W, strain MDH1, active compounds read low 0.974 | locus YKL160W, strain elf1, active compounds read low 0.986 | locus YKL190W, strain CNB1, active compounds read low 0.991 | locus YKR001C, strain vps1, active compounds read low 1 | locus YKR026C, strain gcn3, active compounds read low 0.982 | locus YKR091W, strain srl3, active compounds read low 0.992 | locus YLL001W, strain dnm1, active compounds read low 0.978 | locus YLL026W, active compounds read low 0.994 | locus YLL041C, strain sdh2, active compounds read low 0.98 | locus YLR027C, strain aat2, active compounds read low 1 | locus YLR039C, strain RIC1, active compounds read low 0.953 | locus YLR058C, strain SHM2, active compounds read low 0.98 | locus YLR102C, strain apc9, active compounds read low 0.997 | locus YLR113W, strain HOG1, active compounds read low 0.969 | locus YLR221C, strain rsa3, active compounds read low 0.993 | locus YLR258W, strain gsy2, active compounds read low 0.992 | locus YLR262C, strain YPT6 (second series), active compounds read low 0.912 | locus YLR262C, strain YPT6, active compounds read low 0.939 | locus YLR268W, strain sec22, active compounds read low 0.99 | locus YLR320W, strain mms22, active compounds read low 0.987 | locus YLR330W, strain CHS5, active compounds read low 1 | locus YLR342W, strain FKS1 (second series), active compounds read low 1.05 | locus YLR342W, strain FKS1, active compounds read low 0.989 | locus YLR357W, strain rsc2, active compounds read low 0.978 | locus YLR370C, strain arc18, active compounds read low 0.977 | locus YLR371W, strain rom2, active compounds read low 0.994 | locus YLR384C, strain iki3, active compounds read low 0.995 | locus YLR418C, strain cdc73, active compounds read low 1 | locus YML016C, strain PPZ1, active compounds read low 0.995 | locus YML032C, strain rad52, active compounds read low 0.993 | locus YML120C, strain ndi1, active compounds read low 0.979 | locus YML124C, strain tub3, active compounds read low 0.974 | locus YMR058W, strain fet3, active compounds read low 0.97 | locus YMR078C, strain ctf18, active compounds read low 0.99 | locus YMR125W, strain sto1, active compounds read low 0.979 | locus YMR129W, active compounds read low 0.977 | locus YMR205C, strain PFK2, active compounds read low 0.978 | locus YMR223W, strain ubp8, active compounds read low 0.972 | locus YMR231W, strain pep5, active compounds read low 0.996 | locus YMR307W, strain GAS1, active compounds read low 1.09 | locus YNL067W, strain RPL9B, active compounds read low 0.996 | locus YNL071W, strain lat1, active compounds read low 0.982 | locus YNL183C, strain NPR1, active compounds read low 0.974 | locus YNL209W, strain ssb2, active compounds read low 0.987 | locus YNL233W, strain BNI4, active compounds read low 0.996 | locus YNL248C, strain rpa49, active compounds read low 0.977 | locus YNL250W, strain rad50, active compounds read low 0.968 | locus YNL271C, strain bni1, active compounds read low 0.979 | locus YNL298W, strain CLA4, active compounds read low 0.975 | locus YNL307C, strain MCK1, active compounds read low 0.986 | locus YNL322C, strain KRE1 (second series), active compounds read low 0.991 | locus YNR049C, strain mso1, active compounds read low 0.995 | locus YNR052C, strain pop2, active compounds read low 0.996 | locus YOL006C, strain TOP1, active compounds read low 1.1 | locus YOL012C, strain htz1 0.955 | locus YOL147C, strain pex11, active compounds read low 0.995 | locus YOR001W, strain rrp6, active compounds read low 0.986 | locus YOR061W, strain CKA2, active compounds read low 0.966 | locus YOR069W, strain VPS5, active compounds read low 0.999 | locus YOR070C, strain gyp1, active compounds read low 0.988 | locus YOR080W, strain dia2, active compounds read low 0.988 | locus YOR083W, strain WHI5, active compounds read low 0.985 | locus YOR106W, strain vam3, active compounds read low 0.976 | locus YOR136W, strain idh2, active compounds read low 0.978 | locus YOR144C, strain elg1, active compounds read low 0.983 | locus YOR184W, strain ser1, active compounds read low 0.956 | locus YOR231W, strain MKK1, active compounds read low 1.03 | locus YOR265W, strain rbl2, active compounds read low 0.994 | locus YOR270C, strain vph1, active compounds read low 0.933 | locus YOR290C, strain snf2, active compounds read low 0.966 | locus YOR316C, strain cot1, active compounds read low 0.981 | locus YPL051W, strain arl3, active compounds read low 0.995 | locus YPL055C, strain LGE1, active compounds read low 1.01 | locus YPL078C, strain atp4, active compounds read low 0.986 | locus YPL106C, strain sse1, active compounds read low 0.989 | locus YPL240C, strain hsp82, active compounds read low 0.963 | locus YPL241C, strain CIN2, active compounds read low 0.958 | locus YPL256C, strain CLN2, active compounds read low 1.03 | locus YPR119W, strain clb2, active compounds read low 0.978 | locus YPR141C, strain kar3, active compounds read low 0.979 | locus YPR163C, strain tif3, active compounds read low 0.981 | locus YPR167C, strain met16, active compounds read low 1 | strain wtn01, active compounds read low 0.981
